# Data from PubChem BioAssay AID2546 (National Center for Advancing Translational Sciences (NCATS), 2010).
# The whole screen tested about 310,000 compounds, of which about 11,000 (3.5%) were called active. Entries that show only a call come without a potency. About 8% were inconclusive and are not listed. This is one part of a sample in which actives are shown more often than they occur. Calls come from the whole dose curve; as a rule, active = well fitted inhibition curve with a large enough effect; inconclusive = small, poorly fitted or top-dose-only effect, or effect the other way; inactive = flat fitted curve, though single readings scatter.
# Assay: VP16 counterscreen qHTS for inhibitors of ROR gamma transcriptional activity;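 note: Gal4-VP16 expression switched on by copper sulfate through the metallothionein promoter; nearly all actives have a fitted effect of over 50% in size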
# Conditions: Drosophila S2 Gal4-VP16 UAS-luciferase, luminescence, 20 h; series mostly up to 53.6 µM
# Source text: NIH Molecular Libraries Probe Production Network [MLPCN]
# NIH Chemical Genomics Center [NCGC]
# Assay Provider: Dan Littman, New York University
# The retinoic acid-related orphan receptor (ROR) gamma is a transcription factor that has a central role in the differentiation of Th17 cells, a subset of T helper cells that secrete the inflammatory cytokines IL-17, IL-17F, and IL-22. Th17 cells have been implicated in graft versus host disease, autoimmune disease and asthma. ROR gamma is induced in naive T helper cells in the presence of TGF-beta combined with IL-6, IL-21, or IL-23, and thereafter directs the expression of the Th17 lineage cytokines. To identify nonspecific inhibitors, a Drosophila Schneider cell line was stably transfected with two vectors: a gene expressing a fusion of the Gal4 DNA binding domain and VP16 transactivation domain under the control of the metallothionine promoter and a Photinus luciferase reporter regulated by the Gal4 binding site enhancer, UAS. […] Small molecule inhibitors that inhibit components common to the RORgt and VP16 assays, such as the Gal4 DNA binding domain or the UAS luciferase reporter, will be active in both assays and thus scored as nonspecific.
# For screening, 600 cells in 4 uL/well were dispensed into white solid 1536-well plates (Grenier) using a solenoid-based dispenser. Following transfer of 23 nL compound or DMSO vehicle by a pin tool, the plates were incubated 1 hr at ambient temperature, and 1 uL/well copper sulfate (700 uM final concentration) was added. The plates were centrifuged 15 s at 1000 RPM and incubated 20 hr at ambient temperature. After addition of 1.5 uL Photinus luciferase detection reagent, the plates were incubated 10 min at ambient temperature and then read by a ViewLux (Perkin Elmer) to detect luminescence.
# Potency is the fitted concentration of half-maximal effect.
row,SMILES,Potency
1,O=C(CSc1nc2ccccc2s1)Nc1ccc(C(=O)O)cc1,inactive
2,Cc1onc(-c2c(Cl)cccc2Cl)c1C(=O)NNC(=O)c1c(-c2c(Cl)cccc2Cl)noc1C,inactive
3,Cn1c(=O)c2c(nc(NCCc3ccccc3)n2Cc2ccccc2)n(C)c1=O,6.31 µM (active)
4,O=c1[nH]cccc1-c1nc2ccccc2n1Cc1ccc(Cl)cc1,inactive
5,COc1ccccc1/C=N/N1CCN(Cc2ccccc2Cl)CC1,inactive
6,O=C(Nc1cccc(Cl)c1)Nc1nnc(-c2ccccc2)o1,inactive
7,Cc1nc(=O)c(-c2ccccc2)c(C)n1-c1ccc(Br)cc1,inactive
8,Cc1cc2ccccc2n1CCC(=O)O,inactive
9,O=C(/C=C/Sc1ncn[nH]1)c1ccc(Cl)cc1,4.47 µM (active)
10,Cc1ccccc1C(=O)NC(=S)Nc1ccc(N2CCN(C(=O)c3ccccc3)CC2)cc1,5.62 µM (active)
11,CC(NC(=O)CCCC1CCCCC1)c1ccc(S(N)(=O)=O)cc1 (configuration not stated),inactive
12,COc1cc(Nc2nc3ccc(Cl)cc3n3cnnc23)cc(OC)c1OC,inactive
13,Fc1cccc2ncnc(OCc3ccccc3)c12,inactive
14,COc1ccccc1CN1CCNC(=O)C1CC(=O)N(C)CC1CCOCC1 (configuration not stated),inactive
15,CCOc1ccc(N/C=C/C(=O)c2cc(OC)c(OC)c(OC)c2)cc1,inactive
16,CCCCc1nc2cc(C(=O)N3CCCCC3CCO)ccc2o1 (configuration not stated),inactive
17,COc1cccc(/C=N/Nc2ncc(C(F)(F)F)cc2Cl)c1O,3.16 µM (active)
18,Cc1cccc(NC(=S)NCCc2ccc(Cl)cc2)c1C,7.08 µM (active)
19,COC(=O)c1ccc(C(=O)NC2CC(C)(C)Cc3c2cnn3-c2ccc(F)cc2)nc1 (configuration not stated),inactive
20,CCOC(=O)c1ccccc1NC(=O)CSc1nc2ccccc2c(=O)[nH]1,inactive
21,COc1ccc2nc(Nc3nc4ccc(NC(C)=O)cc4s3)sc2c1,7.08 µM (active)
22,COc1ccc(-n2c(=O)[nH]c3cc(C(=O)NCCc4ccc(OC)c(OC)c4)ccc3c2=O)c(OC)c1,inactive

row,SMILES,Potency
1,COc1ccc(C(=O)NC2CCCc3c2cnn3-c2cccc(C)c2C)c(OC)n1 (configuration not stated),12.6 µM (active)
2,CCCCC(C(=O)OCC(=O)c1ccc(OC)cc1)N1C(=O)c2ccccc2C1=O (configuration not stated),inactive
3,O=C(O)CCC(=O)NCc1ccc2[nH]c3c(c2c1)CCCC3,inactive
4,COc1cccc(N(C(=O)c2snc(C(N)=O)c2N)C(C(=O)NCC2CCCO2)c2c[nH]c3ccccc23)c1 (configuration not stated),inactive
5,CCOc1ccccc1/C=N/NC(=O)CNC(=O)COc1ccccc1,inactive
6,O=C(Cc1nc2ccccc2[nH]c1=O)c1ccc(Cl)cc1,inactive
7,Cc1nn(C(C)C(=O)NCCC2=CCCCC2)c(=O)c2nn(-c3ccccc3)c(C)c12 (configuration not stated),inactive
8,Brc1ccc2nc(N3CCCC3)sc2c1,inactive
9,COc1ccc(-n2c(-c3ccc(OC)c(OC)c3)n[nH]c2=S)cc1,inactive
10,CCn1c(O)c(N=NC(=O)c2cccc(S(=O)(=O)N3CCCCC3)c2)c2ccccc21,inactive
11,O=C(Nc1cccc(S(=O)(=O)Nc2ccc(Cl)cc2)c1)c1ccc2c(c1)OCCO2,0.794 µM (active)
12,O=C(C[n+]1cc(Br)cc2ccccc21)c1ccc(F)cc1,inactive
13,Cc1ccc(S(=O)(=O)N(C)CC(=O)NCCc2c[nH]c3ccccc23)cc1,inactive
14,CN(C)C(=O)CCC(=O)N1CCCCC1C(=O)Nc1ccc(Oc2ccccc2F)cc1 (configuration not stated),inactive
15,COc1ccc(C(=O)CSc2nnc(-c3ccco3)o2)cc1,inactive
16,Cc1ccc(-c2cc(C(F)(F)F)n3ncc(C(=O)N4CCCCC4c4cccnc4)c3n2)cc1 (configuration not stated),inactive
17,O=C1CSC(c2ccccc2)N1c1nc(-c2ccc(Cl)cc2Cl)cs1 (configuration not stated),inactive
18,CC(c1ccccn1)N(C)C(=O)c1ccc2nc(Cc3cccc(Cl)c3)oc2c1 (configuration not stated),inactive
19,CN(c1ccccc1)S(=O)(=O)c1cc(C(=O)Nc2nc3ccccc3[nH]2)ccc1Cl,3.16 µM (active)
20,O=C(N/N=C/c1ccc(O)c2ccccc12)c1cccnc1,inactive
21,O=S(=O)(NCc1ccccn1)c1ccc(F)cc1,inactive
22,CN(Cc1ccccn1)Cc1nc(-c2ccc(Cl)cc2)no1,inactive

row,SMILES,Potency
1,Cc1cc(N2CCCC2)n2nc(C)c(-c3ccccc3)c2n1,inactive
2,CCOC(=O)/C(C#N)=C/c1ccc(N2CCCCC2)cc1,inactive
3,O=C(CSc1nc(-c2ccccc2)cs1)Nc1cccc([N+](=O)[O-])c1,inactive
4,CCOC(=O)c1ccc(NC(=O)C2CC(=O)Nc3nc4ccccc4n32)cc1 (configuration not stated),inactive
5,COCCCNC(=S)NC(=O)c1ccc([N+](=O)[O-])cc1,17.8 µM (active)
6,CCN(CC)CCOc1ccc2c(c1)C(=NNC(=O)c1ccccn1)c1cc(OCCN(CC)CC)ccc1-2,10 µM (active)
7,CCn1ccnc1CN1CCCC(C(=O)c2ccc3c4c(cccc24)CC3)C1 (configuration not stated),4.47 µM (active)
8,Cc1cccnc1CCNC(=O)C1CCC(=O)N(Cc2cccc(F)c2)C1 (configuration not stated),inactive
9,O=C(N/N=C/c1cc([N+](=O)[O-])ccc1O)/C(=C\c1cccs1)NC(=O)c1ccccc1,10 µM (active)
10,COCCN(CCOC)C(=S)Nc1ccccc1Cl,inactive
11,O=C1CSC(=S)N1/N=C/c1ccc(O)c([N+](=O)[O-])c1,inactive
12,O=C(CCC1CCN(C(=O)c2cccc(Cl)c2F)CC1)Nc1ccccc1,inactive
13,O=S(=O)(Nc1ccccn1)c1ccc(Oc2ccccc2)cc1,inactive
14,Oc1ccc(Cl)cc1/C=N/c1nc2ccccc2[nH]1,inactive
15,COc1cccc(NC(=O)c2ccccc2N(Cc2ccccc2)S(C)(=O)=O)c1,inactive
16,Cc1onc(-c2ccccc2)c1C(=O)N1CCN(S(=O)(=O)c2ccccc2C(F)(F)F)CC1,inactive
17,CCCCCNC(=O)Cc1ccc(OC)cc1,inactive
18,C/C(=N/NC(=O)c1cc(Cl)ccc1O)C12CC3CC(CC(C3)C1)C2,inactive
19,Nc1cc(N)nc(SCc2cccc(F)c2)n1,inactive
20,COc1cccc(/C=C2\C=C(c3ccc(C)cc3)OC2=O)c1OC(C)=O,inactive
21,O=C(NNS(=O)(=O)c1ccc(F)cc1)C1CCCCC1,inactive
22,CCOC(=O)C1(CCOc2ccccc2)CCN(Cc2cc(OC)c(O)cc2Cl)CC1,inactive

row,SMILES,Potency
1,COc1ccccc1C(=O)N(C1=NC(C)CS1)c1ccc(Cl)cc1 (configuration not stated),inactive
2,O=C(Nc1ccc2c(c1)OCCO2)c1ccc(Cl)c(S(=O)(=O)N2CCCCC2)c1,inactive
3,O=C(NCCOc1cccnc1)c1ccc(OC2CCN(Cc3ccccn3)CC2)cc1,inactive
4,COC(=O)c1cc(NC(=O)Cc2ccccc2[N+](=O)[O-])ccc1Cl,inactive
5,O=S(=O)(c1ccccc1)c1nc(-c2ccccc2)oc1NCCCN1CCOCC1,inactive
6,CCn1c(NC(=O)c2nn(C)cc2Br)nc2ccccc21,5.01 µM (active)
7,Cn1c(CC(=O)Nc2ccc(F)cc2)nnc1SCC(=O)NC1CCCCC1,inactive
8,Cc1cc(O)ccc1-c1cnc2ccccc2n1,inactive
9,O=C(NCCCN1CCOCC1)c1ccc2c(c1)N(Cc1cccc(F)c1)C(=O)c1ccccc1S2,inactive
10,Cc1nc(Cl)cc(N/N=C/c2ccccc2)n1,inactive
11,Brc1ccccc1C1N=C(c2ccccc2)NO1 (configuration not stated),inactive
12,Cn1c(=O)c2c(SCC(=O)NCC3CCCO3)nc(CC(C)(C)C)nc2n(C)c1=O (configuration not stated),inactive
13,O=C(CC1Nc2ccccc2NC1=O)Nc1ccccc1 (configuration not stated),5.01 µM (active)
14,CN(C)Cc1c(O)ccc2c(=O)c(-c3ccccc3Cl)coc12,inactive
15,Cc1ccc(CNC(=O)CCN2C(=O)[C@@H]3Cc4ccccc4CN3C2=O)cc1,inactive
16,Fc1ccc(Br)cc1/C=N/n1cnnc1,inactive
17,CC(=O)Nc1cccc(C(=O)Nc2nc(C)cs2)c1,inactive
18,O=C(Nc1ccccc1N1CCCC1)c1ccc2ccccc2c1,inactive
19,COc1ccc(-c2nc3ccccc3c(=O)n2CCc2ccc(O)cc2)cc1,inactive
20,Cc1ccc(OCC(=O)Nn2cnc3ccccc32)cc1,inactive
21,CCn1c(CC(=O)Nc2ccccc2)nnc1SCC(=O)N1CCOCC1,inactive
22,CNC(=S)N/N=C/c1ccc(OCc2ccccc2)c(Br)c1,3.55 µM (active)

row,SMILES,Potency
1,CCOc1cc2[nH]c(=S)n(Cc3ccc(C(=O)NCCOC)cc3)c(=O)c2cc1OCC,inactive
2,COc1ccccc1Oc1nc(-c2cccnc2)nc2ccccc12,inactive
3,CC(C)(C)NC(=O)C(=O)NN=C1CCCCCCC1,inactive
4,COc1ccc(/C=C/C2=CC(C)(C)NC(=S)N2)c(OC)c1,3.55 µM (active)
5,CCOC(=O)c1c(C)[nH]c(C)c1S(=O)(=O)N(C)CC(=O)Nc1ccccc1C,inactive
6,CN(C)c1ccc(-n2cccc2/C=N/n2cnnc2)cc1,14.1 µM (active)
7,COc1cc(NS(=O)(=O)c2ccc(NC(C)=O)cc2)cc(OC)c1,20 µM (active)
8,O=C(NC(=S)N1CCc2ccccc21)c1ccco1,3.16 µM (active)
9,NC(=O)c1ccc(Nc2ccc3c(c2)CCC3)c([N+](=O)[O-])c1,inactive
10,O=C(c1cccnc1)N1CCN(S(=O)(=O)c2cccs2)CC1,inactive
11,COc1cc(CNCc2ccc3c(c2)OCO3)c([N+](=O)[O-])cc1OC,inactive
12,Cn1ccnc1SCC(=O)Nc1ccc2c(c1)OCCO2,inactive
13,C=CCn1c(C)cc(C2=NNC(=NCC)SC2)c1C,1 µM (active)
14,CCOC(=O)C1(Cc2ccccc2C)CCCN(C(=O)CN2C(=O)CSC2=O)C1 (configuration not stated),inactive
15,COc1ccc(CCNC(=O)CCc2cn(C)c3ccccc23)c(OC)c1,inactive
16,O=C(NCCCO)c1cc2c([nH]c3ccccc32)c(-c2ccc(F)cc2)n1,inactive
17,COc1ccc(C2CC(c3ccccc3)Nc3ncnn32)cc1 (configuration not stated),inactive
18,Oc1c(C=Nc2cccc3nsnc23)ccc2ccccc12,inactive
19,COc1ccccc1Cn1c(CO)nc2ccccc21,inactive
